Inconclusive results are not listed. Activity calls are given as the source filed them. Unless noted, calls follow the shape of the dose curve; as a rule, active = well fitted curve in the direction sought with a large enough effect in the repeat runs; inconclusive = weak or mixed curves; inactive = no such curve, though single readings can be large; an effect the other way counts as inactive or inconclusive.
Key:
[1] = qHTS assay to identify small molecule antagonists of the progesterone receptor (PR) signaling pathway - cell viability counter screen (AID 1346798); also: series mostly up to about 92 µM; nearly all actives have a fitted effect of over 50% in size
Summary of the method: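 Following a 4 hr attachment, PR-UAS-bla HEK293T cells in charcoal-stripped FBS medium were exposed to compounds with R5020 for 16 hr; CellTiter-Glo was added and luminescence read after 30 min at room temperature.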

[2] = qHTS assay to identify small molecule agonists of the TGF-beta/Smad signaling pathway - cell viability counter screen (AID 1346829); also: top concentration of the series differs between compounds; nearly all actives have a fitted effect of over 45% in size
Summary of the method: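 Cytotoxicity counter screen: CellTiter-Glo luminescence (30 min, room temperature) measured in the SBE-bla HEK 293T reporter wells after 5 hr compound treatment at 37 C and the 2 hr substrate step.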

[3] = qHTS assay to identify small molecule agonists of the TGF-beta/Smad signaling pathway (AID 1346859; active = well fitted activation curve with a large enough effect in the signal ratio in the repeat runs, not every such curve was filed as active; the % refers to the signal ratio; also: series mostly up to about 77 µM)
Summary of the method: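 Each well held 4,000 SBE-bla HEK 293T cells incubated overnight before compound addition; 5 hr later the cleavable FRET substrate went on for 2 hr at room temperature, and fluorescence was read at two emissions.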

[4] = biological target: Thyrotropin-releasing hormone receptor (Homo sapiens) (UniProt P34981); test: qHTS assay to identify small molecule antagonists of the thyrotropin-releasing hormone receptor (TRHR) signaling pathway (AID 1346877; active = well fitted inhibition curve with a large enough effect in the repeat runs, not every such curve was filed as active; also: series mostly up to about 51 µM)
Summary of the method: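 Antagonism is measured as suppression of the calcium response to 1 nM TRH in TRHR-HEK293 cells that have been dye-loaded for 2 h at 37 °C after overnight plating. Each compound is tested at 15 concentrations in triplicate.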

[5] = biological target: Thyrotropin-releasing hormone receptor (Homo sapiens) (UniProt P34981); test: qHTS assay to identify small molecule agonists of the thyrotropin-releasing hormone receptor (TRHR) signaling pathway (AID 1346891; calls by dose curve; also: series mostly up to about 58 µM)
Summary of the method: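 Screening of agonists relied on calcium signalling in HEK293 cells expressing human TRHR: dye loading 2 h at 37 °C preceded compound addition and a 3-min fluorescence time course.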

[6] = Human pregnane X receptor (PXR) small molecule agonists, qHTS cell viability counter screen (AID 1346977); also: nearly all actives have a fitted effect of over 50% in size
Summary of the method: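 Tox21 qHTS format; PXR-Luc HepG2, 2,000/well, charcoal-stripped FBS 5%. Cpd exposure 24hr. Read: CellTiter-Fluor fluorescence, multiplexed with luciferase.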

[7] = Caspase-3/7 induction in HepG2 cells by small molecules, qHTS assay (AID 1346978); also: nearly all actives have a fitted effect of over 15% in size
Summary of the method: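 Wild-type HepG2 cells, 2,000/well, settled 5 hr at 37 C and 5% CO2, then compound-treated for 17 hr; caspase-3/7 activity read by luminescent Caspase-Glo 3/7 after 30 min at room temperature.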

[8] = Caspase-3/7 induction in CHO-K1 cells by small molecules, qHTS cell viability counter screen (AID 1346979); also: nearly all actives have a fitted effect of over 35% in size
Summary of the method: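 CellTiter-Fluor viability check, qHTS format: wild-type CHO-K1, 16hr compound treatment, 1hr reagent incubation, fluorescence read.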

[9] = qHTS assay to identify small molecule agonists of the progesterone receptor (PR) signaling pathway - cell viability counter screen (AID 1346799; calls by dose curve; also: nearly all actives have a fitted effect of over 45% in size)
Summary of the method: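 Here, 3,000 PR-UAS-bla HEK293T cells per well were treated with compounds for 16 hr after a 6 hr preincubation at 37C and 5% CO2; cell viability is the CellTiter-Glo luminescence signal.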

[10] = qHTS assay to identify small molecule antagonists of the TGF-beta/Smad signaling pathway - cell viability counter screen (AID 1346824); also: nearly all actives have a fitted effect of over 50% in size
Summary of the method: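 SBE-bla HEK 293T cells, incubated overnight, then compound plus 0.25 ng/mL TGF-beta1 (stock added) for 5 hr at 37 C. Viability was read in the same wells by CellTiter-Glo luminescence after 30 min at room temperature.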

Measured: Potency

Sequence of Thyrotropin-releasing hormone receptor (Homo sapiens) (P34981 whole entry, looked up): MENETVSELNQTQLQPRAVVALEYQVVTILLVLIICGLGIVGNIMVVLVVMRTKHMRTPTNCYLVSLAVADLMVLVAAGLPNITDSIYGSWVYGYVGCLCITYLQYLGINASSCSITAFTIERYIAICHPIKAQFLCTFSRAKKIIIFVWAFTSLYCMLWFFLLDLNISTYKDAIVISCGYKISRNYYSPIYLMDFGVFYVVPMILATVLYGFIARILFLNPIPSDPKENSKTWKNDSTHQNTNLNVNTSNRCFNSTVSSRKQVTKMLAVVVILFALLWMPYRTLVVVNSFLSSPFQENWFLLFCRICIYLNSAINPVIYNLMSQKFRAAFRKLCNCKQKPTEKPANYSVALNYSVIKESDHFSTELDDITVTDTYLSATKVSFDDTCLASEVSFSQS

Nc1ccccc1C(=O)O
inactive: [1] | [2] | [3] | [4] | [5] | [6] | [7] | [8]

CN(N=O)c1ccccc1
inactive: [1] | [2] | [3] | [4] | [5] | [6] | [7] | [8]

CCCCCCCCCl
inactive: [1] | [2] | [3] | [4] | [5] | [6] | [7] | [8]

O=NN1CCCC1
inactive: [9] | [10] | [2] | [3] | [6] | [7] | [8]

CCC(C)(CC)c1cc(NC(=O)c2c(OC)cccc2OC)on1
inactive: [9] | [2] | [3] | [4] | [5] | [6] | [7]

Nc1ccc(Oc2ccc(N)cc2)cc1
inactive: [1] | [2] | [3] | [6] | [7] | [8]

OCCN(CCO)CCO
inactive: [1] | [2] | [3] | [6] | [7] | [8]

c1ccc(-c2ccccc2)cc1
inactive: [1] | [10] | [2] | [3] | [4] | [5] | [6] | [7] | [8]

CCOP(OCC)OCC
inactive: [1] | [2] | [3] | [4] | [5] | [6] | [7] | [8]

O=c1n(Cl)c(=O)n(Cl)c(=O)n1Cl
inactive: [1] | [2] | [3] | [4] | [5] | [6] | [7] | [8]

O=[N+]([O-])c1ccc(Oc2ccc(Cl)cc2Cl)cc1
inactive: [9] | [10] | [2] | [3] | [4] | [5] | [6] | [7] | [8]

CC(C)(C)OOC(=O)c1ccccc1
inactive: [1] | [2] | [3] | [6] | [7] | [8]

CN(C)N=O
inactive: [1] | [10] | [2] | [3] | [4] | [5] | [6] | [7] | [8]

CCNc1nc(NC(C)(C)C)nc(SC)n1
inactive: [10] | [2] | [3] | [4] | [5] | [6] | [7] | [8]

Cc1ccc([N+](=O)[O-])cc1C
inactive: [1] | [2] | [3] | [4] | [5] | [6] | [7] | [8]
